Measured values from ChEMBL document CHEMBL1961873, “Compounds: GSK PKIS; Assays: Nanosyn kinase panel” (2012).

Assays:
[1] = molecular target: High affinity nerve growth factor receptor (Homo sapiens) (UniProt P04629); conditions: at 1 µM;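 further: each value is the mean percent inhibition of TRKA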
[2] = molecular target: BDNF/NT-3 growth factors receptor (Homo sapiens) (UniProt Q16620); conditions: at 0.1 µM
[3] = molecular target: BDNF/NT-3 growth factors receptor (Homo sapiens) (UniProt Q16620); conditions: at 1 µM
[4] = molecular target: NT-3 growth factor receptor (Homo sapiens) (UniProt Q16288); conditions: at 0.1 µM
Sequence of NT-3 growth factor receptor (Homo sapiens) (Q16288 32-839 limits assumed): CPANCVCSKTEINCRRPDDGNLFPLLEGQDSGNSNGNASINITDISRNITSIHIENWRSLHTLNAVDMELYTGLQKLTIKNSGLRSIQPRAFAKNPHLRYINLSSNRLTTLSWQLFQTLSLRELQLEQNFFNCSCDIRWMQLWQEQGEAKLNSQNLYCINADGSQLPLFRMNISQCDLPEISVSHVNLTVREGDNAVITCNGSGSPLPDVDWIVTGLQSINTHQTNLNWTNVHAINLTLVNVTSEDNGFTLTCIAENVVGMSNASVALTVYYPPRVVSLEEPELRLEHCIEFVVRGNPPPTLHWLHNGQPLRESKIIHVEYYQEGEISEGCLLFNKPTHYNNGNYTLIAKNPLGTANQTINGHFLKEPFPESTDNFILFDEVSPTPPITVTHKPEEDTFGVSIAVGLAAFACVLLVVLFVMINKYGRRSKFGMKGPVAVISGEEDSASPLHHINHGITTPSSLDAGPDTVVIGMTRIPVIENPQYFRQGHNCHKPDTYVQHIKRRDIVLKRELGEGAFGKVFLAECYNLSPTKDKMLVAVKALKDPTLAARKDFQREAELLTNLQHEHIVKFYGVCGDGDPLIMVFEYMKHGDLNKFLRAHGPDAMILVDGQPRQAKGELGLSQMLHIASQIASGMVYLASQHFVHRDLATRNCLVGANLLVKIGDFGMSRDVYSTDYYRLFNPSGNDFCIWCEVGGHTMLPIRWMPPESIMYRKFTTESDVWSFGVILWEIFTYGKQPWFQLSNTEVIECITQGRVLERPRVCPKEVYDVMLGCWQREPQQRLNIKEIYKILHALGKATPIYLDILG

[5] = molecular target: NT-3 growth factor receptor (Homo sapiens) (UniProt Q16288); conditions: at 1 µM
[6] = molecular target: T1, Tyrosine-protein kinase TXK (Homo sapiens) (UniProt P42681); conditions: at 0.1 µM
T1 sequence (whole entry): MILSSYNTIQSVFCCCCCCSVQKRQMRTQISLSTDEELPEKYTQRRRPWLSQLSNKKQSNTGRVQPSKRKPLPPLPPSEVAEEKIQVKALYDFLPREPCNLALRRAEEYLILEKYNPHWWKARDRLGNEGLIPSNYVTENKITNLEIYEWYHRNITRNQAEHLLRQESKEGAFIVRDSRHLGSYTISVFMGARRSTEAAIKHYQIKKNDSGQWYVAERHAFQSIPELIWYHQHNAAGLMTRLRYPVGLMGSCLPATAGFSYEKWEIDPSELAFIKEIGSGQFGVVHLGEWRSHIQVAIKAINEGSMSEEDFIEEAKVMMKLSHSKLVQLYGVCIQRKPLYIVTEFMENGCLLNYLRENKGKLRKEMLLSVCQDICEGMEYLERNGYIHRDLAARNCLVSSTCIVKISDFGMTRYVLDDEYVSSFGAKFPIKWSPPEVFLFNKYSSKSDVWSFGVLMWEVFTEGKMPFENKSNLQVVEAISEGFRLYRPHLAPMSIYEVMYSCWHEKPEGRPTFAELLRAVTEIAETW

[7] = molecular target: T1, Tyrosine-protein kinase TXK (Homo sapiens); conditions: at 1 µM
[8] = molecular target: Non-receptor tyrosine-protein kinase TYK2 (Homo sapiens) (UniProt P29597); conditions: at 0.1 µM;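 further: each value is a mean of the inhibition readings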
Sequence of Non-receptor tyrosine-protein kinase TYK2 (Homo sapiens) (P29597 whole entry): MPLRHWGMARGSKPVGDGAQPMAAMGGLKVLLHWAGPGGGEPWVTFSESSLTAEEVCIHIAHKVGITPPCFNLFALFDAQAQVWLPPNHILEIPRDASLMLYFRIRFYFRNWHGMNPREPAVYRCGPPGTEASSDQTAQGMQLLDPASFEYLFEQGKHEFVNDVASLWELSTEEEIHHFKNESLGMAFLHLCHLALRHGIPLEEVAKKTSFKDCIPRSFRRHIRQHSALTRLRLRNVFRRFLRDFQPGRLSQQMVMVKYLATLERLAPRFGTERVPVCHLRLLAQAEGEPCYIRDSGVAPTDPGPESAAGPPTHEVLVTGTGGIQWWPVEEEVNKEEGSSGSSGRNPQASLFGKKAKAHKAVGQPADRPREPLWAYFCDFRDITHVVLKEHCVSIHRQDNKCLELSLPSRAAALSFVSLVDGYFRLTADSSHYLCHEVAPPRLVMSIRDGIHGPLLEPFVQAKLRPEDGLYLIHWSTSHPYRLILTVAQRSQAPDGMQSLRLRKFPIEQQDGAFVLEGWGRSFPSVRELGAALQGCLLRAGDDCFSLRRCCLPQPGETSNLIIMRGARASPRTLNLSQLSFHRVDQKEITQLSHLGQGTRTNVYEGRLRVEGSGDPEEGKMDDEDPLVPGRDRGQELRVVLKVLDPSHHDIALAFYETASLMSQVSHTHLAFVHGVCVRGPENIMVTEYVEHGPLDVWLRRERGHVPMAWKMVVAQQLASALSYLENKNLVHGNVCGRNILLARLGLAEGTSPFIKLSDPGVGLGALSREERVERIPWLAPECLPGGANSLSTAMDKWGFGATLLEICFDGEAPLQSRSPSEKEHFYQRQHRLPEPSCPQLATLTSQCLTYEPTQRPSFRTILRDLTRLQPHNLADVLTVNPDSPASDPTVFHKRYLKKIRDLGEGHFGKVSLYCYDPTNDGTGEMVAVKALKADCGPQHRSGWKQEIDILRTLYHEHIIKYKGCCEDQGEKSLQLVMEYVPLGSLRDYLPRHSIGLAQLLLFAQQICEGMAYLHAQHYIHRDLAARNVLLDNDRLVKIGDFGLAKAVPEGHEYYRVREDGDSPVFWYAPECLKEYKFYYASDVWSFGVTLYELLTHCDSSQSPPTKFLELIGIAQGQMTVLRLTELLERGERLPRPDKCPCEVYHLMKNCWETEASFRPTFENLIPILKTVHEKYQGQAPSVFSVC

[9] = molecular target: T2, Dual specificity protein kinase TTK (Homo sapiens) (UniProt P33981); conditions: at 1 µM;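 further: reported figures are mean TTK inhibition at 1 µM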
T2 sequence (whole entry): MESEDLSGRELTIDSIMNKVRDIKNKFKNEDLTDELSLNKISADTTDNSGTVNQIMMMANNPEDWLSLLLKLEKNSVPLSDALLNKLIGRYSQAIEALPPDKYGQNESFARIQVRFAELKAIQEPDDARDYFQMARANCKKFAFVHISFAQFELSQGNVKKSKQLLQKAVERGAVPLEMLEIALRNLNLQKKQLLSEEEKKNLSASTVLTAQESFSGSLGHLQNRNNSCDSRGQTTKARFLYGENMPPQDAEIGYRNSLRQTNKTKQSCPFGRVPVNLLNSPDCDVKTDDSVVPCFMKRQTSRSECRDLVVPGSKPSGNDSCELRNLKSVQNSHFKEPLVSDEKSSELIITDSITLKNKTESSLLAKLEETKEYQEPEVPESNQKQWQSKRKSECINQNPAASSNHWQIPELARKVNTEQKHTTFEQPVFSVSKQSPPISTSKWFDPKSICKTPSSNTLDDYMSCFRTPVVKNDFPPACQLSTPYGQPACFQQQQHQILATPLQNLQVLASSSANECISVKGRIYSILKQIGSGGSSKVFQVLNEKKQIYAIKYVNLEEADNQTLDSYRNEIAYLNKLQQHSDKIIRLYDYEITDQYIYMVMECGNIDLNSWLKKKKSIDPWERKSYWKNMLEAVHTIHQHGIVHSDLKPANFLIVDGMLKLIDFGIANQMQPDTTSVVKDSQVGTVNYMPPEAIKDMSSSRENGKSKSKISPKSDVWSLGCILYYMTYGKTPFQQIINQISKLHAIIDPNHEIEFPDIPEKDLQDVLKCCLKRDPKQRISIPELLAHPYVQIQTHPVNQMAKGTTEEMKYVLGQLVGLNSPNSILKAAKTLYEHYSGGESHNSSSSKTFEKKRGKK

[10] = molecular target: T3, Aurora kinase A (Homo sapiens) (UniProt O14965); conditions: at 0.1 µM
T3 sequence (whole entry): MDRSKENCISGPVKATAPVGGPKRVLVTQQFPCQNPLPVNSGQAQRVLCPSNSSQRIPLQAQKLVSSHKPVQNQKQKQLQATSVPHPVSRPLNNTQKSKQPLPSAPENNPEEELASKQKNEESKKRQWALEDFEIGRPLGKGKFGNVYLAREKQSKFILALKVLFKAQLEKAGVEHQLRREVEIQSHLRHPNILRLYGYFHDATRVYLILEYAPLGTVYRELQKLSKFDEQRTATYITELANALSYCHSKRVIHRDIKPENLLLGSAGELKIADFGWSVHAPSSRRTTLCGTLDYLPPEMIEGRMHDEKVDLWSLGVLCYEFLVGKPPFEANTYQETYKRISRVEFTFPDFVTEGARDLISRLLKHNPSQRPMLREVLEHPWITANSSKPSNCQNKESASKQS

[11] = molecular target: T3, Aurora kinase A (Homo sapiens); conditions: at 1 µM
[12] = molecular target: Aurora kinase B (Homo sapiens) (UniProt Q96GD4); conditions: at 0.1 µM
Sequence of Aurora kinase B (Homo sapiens) (Q96GD4 whole entry): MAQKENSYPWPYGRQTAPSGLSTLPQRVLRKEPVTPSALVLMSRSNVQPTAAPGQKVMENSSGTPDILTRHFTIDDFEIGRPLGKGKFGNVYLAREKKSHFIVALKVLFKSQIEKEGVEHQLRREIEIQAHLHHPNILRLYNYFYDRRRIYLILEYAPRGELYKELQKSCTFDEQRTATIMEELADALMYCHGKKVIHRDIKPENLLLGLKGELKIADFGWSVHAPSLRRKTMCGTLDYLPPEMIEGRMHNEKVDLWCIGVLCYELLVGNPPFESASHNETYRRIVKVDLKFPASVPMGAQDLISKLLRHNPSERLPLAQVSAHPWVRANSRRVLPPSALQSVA

[13] = molecular target: Aurora kinase B (Homo sapiens) (UniProt Q96GD4); conditions: at 1 µM
[14] = molecular target: T4, Aurora kinase C (Homo sapiens) (UniProt Q9UQB9); conditions: at 0.1 µM
T4 sequence (whole entry): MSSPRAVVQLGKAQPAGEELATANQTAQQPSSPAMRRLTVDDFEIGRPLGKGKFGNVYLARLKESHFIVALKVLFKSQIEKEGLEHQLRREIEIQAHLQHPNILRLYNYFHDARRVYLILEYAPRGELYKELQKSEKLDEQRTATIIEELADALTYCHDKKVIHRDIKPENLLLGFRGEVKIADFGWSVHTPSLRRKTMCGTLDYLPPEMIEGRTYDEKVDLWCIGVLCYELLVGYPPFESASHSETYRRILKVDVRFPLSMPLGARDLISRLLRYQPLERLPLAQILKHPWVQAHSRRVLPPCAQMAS

[15] = molecular target: T4, Aurora kinase C (Homo sapiens); conditions: at 1 µM
[16] = molecular target: Serine/threonine-protein kinase 10 (Homo sapiens) (UniProt O94804); conditions: at 0.1 µM
[17] = molecular target: Serine/threonine-protein kinase 10 (Homo sapiens) (UniProt O94804); conditions: at 1 µM
[18] = molecular target: T5, Mitogen-activated protein kinase kinase kinase kinase 2 (Homo sapiens) (UniProt Q12851); conditions: at 0.1 µM
T5 sequence (whole entry): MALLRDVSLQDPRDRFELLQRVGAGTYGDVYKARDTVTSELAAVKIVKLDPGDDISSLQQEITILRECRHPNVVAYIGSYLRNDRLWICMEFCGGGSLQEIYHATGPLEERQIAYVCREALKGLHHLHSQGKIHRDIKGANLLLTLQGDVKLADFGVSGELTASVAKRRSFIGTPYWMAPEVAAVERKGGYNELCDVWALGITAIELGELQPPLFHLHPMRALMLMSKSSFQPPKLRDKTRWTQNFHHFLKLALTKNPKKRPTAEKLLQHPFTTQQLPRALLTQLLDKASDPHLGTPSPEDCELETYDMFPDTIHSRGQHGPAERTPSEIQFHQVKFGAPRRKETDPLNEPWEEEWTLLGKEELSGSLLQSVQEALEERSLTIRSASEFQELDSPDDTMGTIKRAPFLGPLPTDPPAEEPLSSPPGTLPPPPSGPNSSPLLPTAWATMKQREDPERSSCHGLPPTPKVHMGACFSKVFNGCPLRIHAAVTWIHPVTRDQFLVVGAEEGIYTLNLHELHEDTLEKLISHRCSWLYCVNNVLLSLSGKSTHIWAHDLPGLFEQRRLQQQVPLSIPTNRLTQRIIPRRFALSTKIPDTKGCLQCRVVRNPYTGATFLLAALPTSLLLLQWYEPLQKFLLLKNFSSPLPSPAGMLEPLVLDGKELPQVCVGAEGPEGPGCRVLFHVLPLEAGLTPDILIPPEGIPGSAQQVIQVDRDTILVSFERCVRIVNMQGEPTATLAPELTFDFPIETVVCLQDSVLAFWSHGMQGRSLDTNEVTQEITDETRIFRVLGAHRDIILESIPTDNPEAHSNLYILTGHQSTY

[19] = molecular target: T5, Mitogen-activated protein kinase kinase kinase kinase 2 (Homo sapiens); conditions: at 1 µM
[20] = molecular target: Mitogen-activated protein kinase kinase kinase kinase 4 (Homo sapiens) (UniProt O95819); conditions: at 0.1 µM
Sequence of Mitogen-activated protein kinase kinase kinase kinase 4 (Homo sapiens) (O95819 2-1239 limits assumed): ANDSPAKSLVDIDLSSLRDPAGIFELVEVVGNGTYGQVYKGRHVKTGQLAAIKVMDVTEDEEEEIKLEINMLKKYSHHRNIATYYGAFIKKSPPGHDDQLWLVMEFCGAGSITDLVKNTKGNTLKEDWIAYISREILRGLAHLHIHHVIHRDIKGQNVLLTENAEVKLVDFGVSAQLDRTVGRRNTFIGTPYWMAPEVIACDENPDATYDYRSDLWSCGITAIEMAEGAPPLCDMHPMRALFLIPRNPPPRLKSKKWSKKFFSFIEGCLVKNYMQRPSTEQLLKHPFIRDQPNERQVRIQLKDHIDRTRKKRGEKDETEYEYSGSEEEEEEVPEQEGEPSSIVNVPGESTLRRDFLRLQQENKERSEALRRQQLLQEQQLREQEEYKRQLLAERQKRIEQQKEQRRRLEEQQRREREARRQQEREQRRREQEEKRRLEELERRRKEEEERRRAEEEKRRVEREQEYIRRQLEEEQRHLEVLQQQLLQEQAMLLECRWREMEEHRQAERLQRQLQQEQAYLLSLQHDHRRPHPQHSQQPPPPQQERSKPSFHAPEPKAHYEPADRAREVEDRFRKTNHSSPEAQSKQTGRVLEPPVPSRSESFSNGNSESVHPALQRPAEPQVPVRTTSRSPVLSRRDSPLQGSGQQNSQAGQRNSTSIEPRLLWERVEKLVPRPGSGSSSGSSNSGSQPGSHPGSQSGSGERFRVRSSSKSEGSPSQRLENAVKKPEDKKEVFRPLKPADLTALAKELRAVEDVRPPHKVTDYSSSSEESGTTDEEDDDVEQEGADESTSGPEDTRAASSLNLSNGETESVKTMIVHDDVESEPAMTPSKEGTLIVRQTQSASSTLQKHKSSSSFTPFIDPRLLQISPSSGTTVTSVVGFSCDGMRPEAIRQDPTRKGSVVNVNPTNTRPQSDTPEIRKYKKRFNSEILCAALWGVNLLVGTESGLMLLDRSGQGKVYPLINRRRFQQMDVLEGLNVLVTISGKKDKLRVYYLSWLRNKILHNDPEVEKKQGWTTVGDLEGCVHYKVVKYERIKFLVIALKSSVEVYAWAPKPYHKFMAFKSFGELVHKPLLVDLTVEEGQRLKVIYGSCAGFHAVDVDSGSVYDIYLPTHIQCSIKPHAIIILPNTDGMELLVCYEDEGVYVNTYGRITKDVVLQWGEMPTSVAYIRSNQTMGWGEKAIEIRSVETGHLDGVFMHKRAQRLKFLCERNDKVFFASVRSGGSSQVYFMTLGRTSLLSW

Sequence of BDNF/NT-3 growth factors receptor (Homo sapiens) (Q16620 32-822 limits assumed): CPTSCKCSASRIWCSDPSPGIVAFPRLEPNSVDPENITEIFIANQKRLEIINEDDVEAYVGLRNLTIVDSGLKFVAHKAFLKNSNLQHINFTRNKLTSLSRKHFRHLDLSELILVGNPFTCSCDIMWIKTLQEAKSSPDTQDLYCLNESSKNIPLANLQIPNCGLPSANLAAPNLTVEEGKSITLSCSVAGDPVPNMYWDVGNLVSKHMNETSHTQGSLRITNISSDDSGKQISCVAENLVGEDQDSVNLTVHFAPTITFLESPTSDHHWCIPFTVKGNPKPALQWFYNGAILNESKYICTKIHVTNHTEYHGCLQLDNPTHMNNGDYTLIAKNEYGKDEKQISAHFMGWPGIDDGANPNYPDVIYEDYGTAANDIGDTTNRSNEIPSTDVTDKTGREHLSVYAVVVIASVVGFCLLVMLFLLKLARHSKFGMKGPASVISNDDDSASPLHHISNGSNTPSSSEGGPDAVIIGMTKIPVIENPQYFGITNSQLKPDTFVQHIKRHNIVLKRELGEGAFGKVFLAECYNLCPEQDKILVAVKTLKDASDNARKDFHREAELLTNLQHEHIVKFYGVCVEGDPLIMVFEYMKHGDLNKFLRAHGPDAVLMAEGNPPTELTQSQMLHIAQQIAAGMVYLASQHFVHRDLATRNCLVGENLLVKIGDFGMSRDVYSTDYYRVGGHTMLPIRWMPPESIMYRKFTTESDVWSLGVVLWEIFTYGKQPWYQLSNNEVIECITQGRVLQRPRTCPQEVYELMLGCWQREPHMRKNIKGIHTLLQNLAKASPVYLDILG

Compound	inhibition [1] [%]	inhibition [2] [%]	inhibition [3] [%]	inhibition [4] [%]	inhibition [5] [%]	inhibition [6] [%]	inhibition [7] [%]	inhibition [8] [%]	inhibition [9] [%]	inhibition [10] [%]	inhibition [11] [%]	inhibition [12] [%]	inhibition [13] [%]	inhibition [14] [%]	inhibition [15] [%]	inhibition [16] [%]	inhibition [17] [%]	inhibition [18] [%]	inhibition [19] [%]	inhibition [20] [%]
CNC(=O)c1cncc(/C=C/c2c(C)cccc2C)c1	0.47	0.05	0.22	0.47	1.16	5.71	35.6	-0.15	5.33	-1.77	-0.78	-3.36	-3.06	-3.26	-9.54	1.24	10.3	0.91	4.59	4.81
Nc1nccc(-c2c(-c3ccc(F)cc3)ncn2C2CCC(O)CC2)n1 (stereo not given)	-0.08	1.41	5.91	2	11.3	1.58	19.2	-2.03	-0.22	-2.33	22	-3.41	4.15	-1.77	-2.2	-0.75	9.11	2.53	16.2	9.24
N#Cc1ccc(Oc2nccc(-c3c(-c4ccc(F)cc4)ncn3C3CCNCC3)n2)cc1	0.26	2.91	4.54	2.17	3.17	-0.35	1.69	-3.12	8.89	3.21	4.78	3.58	5.49	0.14	3.86	6.19	8.89	0.91	4.07	3.8
Cc1ccc(NC(=O)c2ccoc2)cc1-c1ccc(C(=O)NCC2CC2)cc1	1.15	2.58	1.82	2.37	0.07	-0.38	2.18	-3.59	4.41	2.28	2.57	1.19	4.85	1.82	1	2.73	5.18	-0.94	0.39	0.77
